SW480 rereplic: DNA re-replication induction in SW480 cells; 1.8% of 340,000 active; Potency, µM (series often up to 46.1 µM), for inactives: at the top dose re-replication activation, actives largely listed as activators; SW480 DNA re-replication, Hoechst DNA content imaging, 48 h; also: % of control where 0% means no effect; nearly all actives have a fitted effect of over 55% in size
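Readout is total intensity of Hoechst-stained nuclei, excited at 405 nm and collected at 500-530 nm. Compound treatment lasted 48 hr at 37 C in 5% CO2 before staining.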
KB-3-1 tox: KB-3-1 parental cell cytotoxicity | KB-3-1 viability, CellTiter-Glo ATP luminescence, 72 h | Potency, µM (series often up to 46.1 µM), usual class: cytotoxic | 1.4% of 400,000 active; also: % is scaled to controls: 0 for no effect and ±100 for the full control effect; nearly all actives have a fitted effect of over 60% in size
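KB-3-1 cells, DMEM (no phenol red) + 10% FBS; compound by pin transfer, 72 h, 37 °C. Readout: CellTiter-Glo luminescence after 10 min. Data normalized, curve-fitted.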
KB-V1 cytotox: kills drug-selected multidrug resistant KB-V1 cells; AID 1347076; Potency, µM (series often up to 46.1 µM), actives largely listed as cytotoxic; KB-V1 MDR cells viability, CellTiter-Glo, 72 h; 3.4% of 400,000 active; also: % is scaled to controls: 0 for no effect and ±100 for the full control effect; nearly all actives have a fitted effect of over 60% in size
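Potencies derive from concentration-effect curves fitted to normalized luminescence (CellTiter-Glo) of KB-V1 cells treated for 72 h at 37 degrees C in phenol-red-free DMEM containing 10% FBS.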
MCF10A rereplic: induces DNA re-replication in MCF 10a normal breast cells. Potency, µM (titrated, usually from 46.1 µM), inactives show at the highest dose activity, positive = re-replication, most hits filed as activators. 2.9% of 350,000 active. MCF 10A DNA re-replication, Hoechst nuclear intensity, 48 h; also: % of control where 0% means no effect; nearly all actives have a fitted effect of over 50% in size
HT1080-NT tox: kills 2HG-producing HT-1080-NT fibrosarcoma cells; HT-1080-NT fibrosarcoma viability, CellTiter-Glo ATP luminescence, 48 h; Potency, µM (highest dose often 46.1 µM), for inactives: top-dose activity, negative = less viability, hits mostly cytotoxic; 1.6% of 360,000 active;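 also: NT is the 2HG producing partner of a matched IDH1 knockdown line; 0% = DMSO-treated cells and -100% = media-only wells without cells; nearly all actives have a fitted effect of over 55% in size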
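HT-1080-NT fibrosarcoma cells (2HG-overproducing), 750 cells/well in RPMI with 5% FBS, dosed after 2 h and incubated 48 h at 37C. CellTiter-Glo luminescence normalized to DMSO and no-cell wells; concentration-response curves fitted and classed.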
HT1080 IDH1KD tx: kills HT-1080 cells with IDH1 knockdown | HT-1080 IDH1 knockdown viability, ATP luminescence, 48 h | Potency, µM (doses to about 46.1 µM), for the others: top-dose activity, negative = toxicity, most hits filed as cytotoxic | 2% of 360,000 active;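 also: 0% = DMSO wells and -100% = cell-free medium wells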
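Luminescent ATP read-out (CellTiter-Glo, 10 min at room temperature) after 48 h compound exposure at 37 °C gave viability of IDH1-knockdown HT-1080 cells. Activity was normalised to DMSO and cell-free wells, then fitted as concentration-response curves.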
* marks the source's active call; other numbers are inactive results; i = inactive; ? = inconclusive; nt = no result given; [ ] = another dose, or the depositor's remark. A selection: hits, their analogues and other compounds. The true share with any hit is near 7.9%. Calls follow the shape of the dose curve; as a rule, active = well fitted curve in the direction sought with a large enough effect; inconclusive = small, poorly fitted or top-dose-only effect, or another doubt; inactive = no such curve, though single readings can be large; an effect the other way counts as inactive or inconclusive. Potency is read from the fitted curve at half-maximal effect.

SMILES | SW480 rereplic | KB-3-1 tox | KB-V1 cytotox | MCF10A rereplic | HT1080-NT tox | HT1080 IDH1KD tx
COc1cccc(NC(=O)CCCN2C(=O)C3CC=CCC3C2=O)c1 (stereo not given) | -2% | i | ? | 4% | ? | 10µM*
O=C(Nc1ccc(Cl)c(Cl)c1)Nc1ccon1 | 10µM* | 12µM* | 7.3µM* | 12µM* | -24% | -9%
COc1ccc(/C=N/NC(=O)CCn2cnc(-c3ccccc3)c2-c2ccccc2)cc1OC | 21µM* | 6.5µM* | ? | 8.2µM* | 9.2µM* | 8.2µM*
COc1cc(/C=C2/C(=N)N3C(=NC2=O)SN=C3S(C)(=O)=O)ccc1OS(=O)(=O)c1ccc(C)cc1 | ? | i | i | ? | -26% | ?
COC(CN1CCc2c(C)nc3c(C#N)cnn3c21)OC | 6% | i | i | 11% | 1% | -2%
CC(C)Cn1c(-c2csc3c2CCCC3)n[nH]c1=S | -8% | i | 21µM* | 9% | 17% | 0%
COCC(C)NC(C(=O)Nc1ccc(Cl)c([N+](=O)[O-])c1)c1ccccc1 (stereo not given) | -24% | i | 16µM* | -3% | -1% | -6%
CCOc1ccc(CC(=O)N/N=C(\C)c2cccnc2)cc1OCC | 2% | i | i | 21µM* | -3% | -4%
Cc1cccc(N2CCN(c3nc4ccccc4n4cnnc34)CC2)c1C | -14% | i | i | ? | 1% | -1%
COc1ccc(OC)c(C2=NOC(C(=O)NCCN3CCOCC3)C2)c1 (stereo not given) | -2% | i | ? | -1% | 0%[9.24 µM] | -1%
O=C(CN(Cc1cccs1)C(=O)CN1C(=O)COc2ccccc21)NCc1ccco1 | -2% | i | 13µM* | -5% | 1% | -17%
COc1cc(C(=O)Oc2ccccc2/C=N/NC(=O)c2ccc(C)c(Cl)c2)cc(OC)c1OC | ? | ? | ? | -2% | ? | ?
O=C(Nc1nc(-c2ccc(S(=O)(=O)N3CCOCC3)cc2)cs1)c1ccccc1 | 10% | i | ? | 10% | ? | -19%
Cc1ccc(S(=O)(=O)N2CCC(C(=O)Nc3ccccc3N3CCCC3)CC2)cc1 | 7% | i | 5.8µM* | -2% | -12% | -5%
COc1ccc(CN(Cc2ccccc2)C(=O)COC(C)=O)cc1COc1ccc(NC(C)=O)cc1 | nt | nt | nt | nt | -14% | -23%
CCCCC(=O)Nc1cccc(NC(=O)c2ccc(Br)o2)c1 | 1% | i | 12µM* | -1% | 3% | 3%
COc1ccc(C2CC(c3cccc(C(F)(F)F)c3)=NN2c2ccc(S(N)(=O)=O)cc2)cc1 (stereo not given) | ? | ? | ? | ? | ? | -28%
COc1ccc(C(=O)CCC(=O)Nc2ccc(F)cc2F)cc1 | nt | i | i | nt | nt | nt
CC1(C)c2ssc(=S)c2-c2ccccc2N1C(=O)CSC1=NCCS1 | 4% | i | 16µM* | 23% | 3% | -11%
Cc1ccccc1C(=O)NC1CCN(Cc2nnnn2Cc2ccc(F)cc2)CC1 | -6% | i | 21µM* | 2% | 5% | -2%
Nc1nc(-c2ccc(Br)s2)c(Br)s1 | 15% | i | i | 21µM* | -25% | -23%
O=C(CCN1CCOCC1)c1ccc(Cl)cc1 | 20% | i | i | 7.3µM* | -12% | -4%
CCN(CC)c1ccc(NC(=O)c2cnccn2)cc1S(=O)(=O)Nc1ccc(OC)cc1 | ? | ? | 4.1µM* | ? | -3% | -7%
CSCCC1NC2(C(=O)Nc3c2ccc(Cl)c3C)[C@@H]2C(=O)N(C3CCCC3)C(=O)[C@H]12 (stereo not given in full) | ? | ? | 4.1µM* | 20% | 6% | -3%
COc1cc(NC(=O)c2ccc(C(=O)Nc3cc(OC)c(Cl)cc3OC)cc2)c(OC)cc1Cl | nt | i | ? | nt | nt | nt
SMILES | SW480 rereplic | KB-3-1 tox | KB-V1 cytotox | MCF10A rereplic | HT1080-NT tox | HT1080 IDH1KD tx
N#Cc1c(-c2ccc(F)cc2)c2c([nH]c1=O)-c1ccccc1OC2 | 6.5µM* | i | i | 4.1µM* | 3% | 11%
O=C(CSc1nnc(COc2cccc3cccnc23)o1)c1ccc(F)cc1 | -2% | i | i | -7% | 10µM* | 5µM*
NC(Cc1ccc(C(F)(F)F)cc1)c1csc(Nc2ncccn2)n1 (stereo not given) | nt | i | i | nt | ? | ?
COC(=O)c1ccc(CSc2ccc3nnc(-c4ccc(OC)c(OC)c4)n3n2)o1 | -18% | i | 7.3µM* | -1% | 6% | 3%
Cc1cc(/C=C2\C(=N)N3N=C(CC(=O)N4CCOCC4)SC3=NC2=O)c(C)n1Cc1ccccc1 | -7% | i | i | 18µM* | 6% | 4%
COc1ccc(-c2nn(-c3ccc(C)c(Cl)c3)c3c2cnc2cc(OC)c(OC)cc23)cc1 | nt | i | i | nt | nt | nt
COc1ccc2c(c1)c(C(O)CN1CCN(Cc3ccc4c(c3)OCO4)CC1)c(C)n2C (stereo not given) | -6%[9.22 µM] | ? | i | 6% | -27% | -29%
COc1cc(OC)c(CN2CCC(Cc3ccccc3)CC2)cc1Br | 19% | ? | i | 12µM* | -26% | -23%
O=C(CCn1c(=O)[nH]c2ccsc2c1=O)N(CCc1ccccc1)Cc1ccccc1 | 0% | ? | 21µM* | 7% | -21% | -3%
COc1cc(SC)ccc1C(=O)Nc1ccc(Cl)cn1 | -114% | ? | 13µM* | -35% | 4% | 6%
O=C(CSc1ncnc2c1oc1ccccc12)NCC1CCCO1 (stereo not given) | -10% | i | i | -3% | 4% | 1%
Cc1cccc(S(=O)(=O)c2cn(Cc3ccc(F)cc3)c3cc(N4CCOCC4)c(F)cc3c2=O)c1 | nt | i | i | nt | nt | nt
O=c1c2c3nc4ccccc4nc3n(-c3ccc4c(c3)OCCO4)c2ncn1C1CCCC1 | 13µM* | ? | ? | 7.1µM* | 24% | 24%
Cc1ccc(OCC(=O)NNC(=O)C2CSC3(C)CCC(=O)N23)cc1C (stereo not given) | -5% | i | i | 1% | 12% | 6%
CC1Sc2ccc(S(=O)(=O)N3CCC(C(=O)NCc4ccccc4)CC3)cc2NC1=O (stereo not given) | 4% | i | i | 6% | -15% | 0%
Cc1nn(CCC(=O)NNC(=S)Nc2ccccc2)c(C)c1Br | ? | i | i | ? | ? | 14%
CCCCCC[n+]1ccccc1/C=C/c1ccc(N(C)C)cc1 | nt | ? | i | nt | 7.3µM* | 1.2µM*
CCOC(=O)Cc1ccc(NC(=O)Nc2nnc(N3CCCCC3C)s2)cc1 (stereo not given) | nt | i | i | nt | nt | nt
CSc1nnc(-c2cccn(Cc3ccccc3)c2=O)o1 | 16% | i | i | -1% | -2% | 10%

Source: PubChem
